The source of these data is PubChem BioAssay.

A short description of experiment [1]: antimalarial activity against Dd2 strain (AID 2302;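 active means growth inhibition above 50% at the single 2 µM test dose, taken to imply half-maximal potency below 2 µM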;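 further: 0% = DMSO untreated growth and 100% = chloroquine plus artemisinin killed control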). As to conditions: P. falciparum Dd2 in RBCs, LDH growth readout, 72 h; at 2 µM; stronger effect = higher value.
Experiment [2] can be described thus: HepG2 cytotoxicity, primary screen, cytotoxicity control for P. falciparum antimalarial project, cell-based, ATP luminescence (AID 2303;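 active means inhibition above 50%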;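 further: 0% = DMSO wells and 100% = digitonin-killed cells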). To be noted: HepG2 viability, 24-48 h, at 10 µM, stronger effect = higher value.
Experiment [3] deals with L-lactate dehydrogenase (Plasmodium falciparum (isolate CDC / Honduras)) (UniProt Q27743). Put plainly: PfLDH activity inhibition – cell lysate, 3D7 strain, counter-screen for P. falciparum growth inhibition project (AID 2304).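 Further: 0% = vehicle and 100% = reference inhibitor.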 To be noted: P. falciparum 3D7 crude extract, LDH APAD/NBT absorbance; at 2 µM; stronger effect = higher value. (In general: Counterscreens check selectivity or assay interference.)
L-lactate dehydrogenase (Plasmodium falciparum (isolate CDC / Honduras)), sequence (Q27743 whole entry, looked up): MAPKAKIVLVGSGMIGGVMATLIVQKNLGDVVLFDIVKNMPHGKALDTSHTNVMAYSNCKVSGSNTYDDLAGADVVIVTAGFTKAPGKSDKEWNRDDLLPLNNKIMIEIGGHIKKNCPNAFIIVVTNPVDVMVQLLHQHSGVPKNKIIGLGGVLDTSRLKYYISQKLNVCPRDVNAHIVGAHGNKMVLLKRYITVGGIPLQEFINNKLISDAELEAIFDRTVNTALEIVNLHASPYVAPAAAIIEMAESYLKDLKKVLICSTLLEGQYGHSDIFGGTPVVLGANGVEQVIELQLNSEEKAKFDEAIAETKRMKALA

Experiment [4] can be described thus: inhibition of 3D7 malaria parasite growth – strain 3D7 (AID 2306).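 Further: 0% = DMSO wells and 100% = chloroquine plus artemisinin control wells.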 As to conditions: P. falciparum 3D7 erythrocytic growth, LDH absorbance, 72 h; at 2 µM; stronger effect = higher value.
Experiment [5] has as its target Calcium-dependent protein kinase 1 (Plasmodium falciparum (isolate 3D7)) (UniProt P62344). Put plainly: PfCDPK1 kinase inhibitors, biochemical, TCAMS library (AID 1159585; cut-off not given, nearly all actives have IC50 up to about 0.98 µM;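 further: inhibitors leave more ATP so luminescence rises with inhibition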). As to conditions: recombinant PfCDPK1, Kinase-Glo ATP depletion luminescence. In general terms: In Kinase-Glo more light means more ATP remaining.
In experiment [6] the target is Plasmodium falciparum protein kinase 6 (PK6, PF3D7_1337100) (UniProt Q8IDW1). Nature of the experiment: PfPK6 kinase inhibitors, biochemical, TCAMS library (AID 1159586). To be noted: recombinant PfPK6, Kinase-Glo ATP depletion luminescence.
Plasmodium falciparum protein kinase 6 (PK6, PF3D7_1337100), sequence (Q8IDW1 1-305): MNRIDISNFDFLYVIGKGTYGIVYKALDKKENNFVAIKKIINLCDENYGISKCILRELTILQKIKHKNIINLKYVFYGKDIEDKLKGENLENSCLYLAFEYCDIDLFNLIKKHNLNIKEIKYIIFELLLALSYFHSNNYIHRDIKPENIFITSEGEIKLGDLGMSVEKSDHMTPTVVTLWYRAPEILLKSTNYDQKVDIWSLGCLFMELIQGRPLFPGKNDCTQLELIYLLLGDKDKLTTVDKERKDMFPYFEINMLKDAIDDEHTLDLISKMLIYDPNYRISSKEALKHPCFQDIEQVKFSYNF
The target in experiment [7] is Protein kinase 7 (PK7), Plasmodium falciparum 3D7 (PF3D7_0213400) (UniProt Q7YTF7). Put plainly: inhibition of Plasmodium PK7 catalytic activity – biochemical, TCAMS antimalarial set, Kinase-Glo luminescence (AID 1159587). To be noted: recombinant PfPK7, Kinase-Glo ATP depletion luminescence.
Protein kinase 7 (PK7), Plasmodium falciparum 3D7 (PF3D7_0213400), sequence (Q7YTF7 1-343): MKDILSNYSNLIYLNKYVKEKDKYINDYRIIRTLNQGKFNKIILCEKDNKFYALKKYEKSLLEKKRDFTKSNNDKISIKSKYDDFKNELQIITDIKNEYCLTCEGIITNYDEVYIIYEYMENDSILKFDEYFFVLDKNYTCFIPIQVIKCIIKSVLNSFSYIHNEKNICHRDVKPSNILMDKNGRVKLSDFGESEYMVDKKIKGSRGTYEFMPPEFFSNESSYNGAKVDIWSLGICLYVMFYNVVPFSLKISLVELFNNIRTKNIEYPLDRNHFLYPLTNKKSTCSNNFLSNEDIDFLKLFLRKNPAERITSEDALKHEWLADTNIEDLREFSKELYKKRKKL
The target of experiment [8] is Calcium-dependent protein kinase 4 (Plasmodium falciparum (isolate 3D7)) (UniProt Q8IBS5). Put plainly: PfCDPK4 kinase inhibitors, biochemical, TCAMS library (AID 1159588; cut-off not given, nearly all actives have IC50 up to about 0.91 µM). To be noted: recombinant PfCDPK4, Kinase-Glo ATP depletion luminescence.
Calcium-dependent protein kinase 4 (Plasmodium falciparum (isolate 3D7)), sequence (Q8IBS5 whole entry, looked up): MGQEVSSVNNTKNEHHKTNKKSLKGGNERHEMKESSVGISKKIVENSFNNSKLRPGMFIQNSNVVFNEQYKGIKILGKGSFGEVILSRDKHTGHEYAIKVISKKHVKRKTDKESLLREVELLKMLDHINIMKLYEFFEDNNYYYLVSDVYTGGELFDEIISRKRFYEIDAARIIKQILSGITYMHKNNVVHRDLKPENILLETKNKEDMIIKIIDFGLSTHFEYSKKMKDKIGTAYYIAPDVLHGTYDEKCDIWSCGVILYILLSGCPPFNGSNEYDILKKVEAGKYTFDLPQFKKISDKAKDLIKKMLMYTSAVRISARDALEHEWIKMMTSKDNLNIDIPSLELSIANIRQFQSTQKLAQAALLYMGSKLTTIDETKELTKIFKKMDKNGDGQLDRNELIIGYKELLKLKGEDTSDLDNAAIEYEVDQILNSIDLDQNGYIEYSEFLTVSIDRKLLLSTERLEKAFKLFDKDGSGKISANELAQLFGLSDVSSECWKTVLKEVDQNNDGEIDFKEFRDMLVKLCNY

Unmarked numbers belong to inactive results. For some of these results: Results with a measured potency or affinity are listed apart. The source made the active and inactive calls. Unless noted, how the calls were made is not given here.

Calcium-dependent protein kinase 1 (Plasmodium falciparum (isolate 3D7)), sequence (P62344 whole entry, looked up): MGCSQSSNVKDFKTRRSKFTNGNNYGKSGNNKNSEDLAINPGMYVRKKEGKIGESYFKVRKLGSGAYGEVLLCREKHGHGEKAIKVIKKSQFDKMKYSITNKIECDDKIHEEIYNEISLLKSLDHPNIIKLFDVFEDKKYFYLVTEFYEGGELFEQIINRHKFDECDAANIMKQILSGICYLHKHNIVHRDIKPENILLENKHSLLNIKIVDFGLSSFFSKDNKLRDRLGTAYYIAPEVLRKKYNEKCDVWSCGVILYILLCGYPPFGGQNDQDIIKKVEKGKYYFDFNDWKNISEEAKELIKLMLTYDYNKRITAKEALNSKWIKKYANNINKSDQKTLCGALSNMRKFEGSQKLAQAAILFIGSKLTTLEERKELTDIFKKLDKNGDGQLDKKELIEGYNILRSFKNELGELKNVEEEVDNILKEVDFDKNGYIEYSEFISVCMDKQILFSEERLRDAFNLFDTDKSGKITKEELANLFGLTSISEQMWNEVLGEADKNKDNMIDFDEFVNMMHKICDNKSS

On to `COc1ccc(CN2CCCC(Nc3ccc(F)c(F)c3)C2)c(O)c1` (stereo not given), for which the figures for the growth inhibition in experiment [1] and in experiment [4] were 83% (active) and 95% (active), respectively. In addition, the inhibition in experiment [2] was 14%; in experiment [3], 3%. In addition, the outcome in experiment [5], in experiment [6], in experiment [7] and in experiment [8] was inactive.

With `O=C(/C=C/c1ccc(Cl)c(Cl)c1)NCCCCCCN1CCCN(C(=O)Nc2ccc(Cl)c(C(F)(F)F)c2)CC1`, the figures for the growth inhibition in experiment [1] and in experiment [4] were 24% and 101% (active), respectively. For the same compound, the inhibition in experiment [2] is 25%; in experiment [3], -4%. Besides, the outcome in experiment [5], in experiment [6], in experiment [7] and in experiment [8] was inactive.

Regarding `O=C(CN1CCN(C(=O)c2ccco2)CC1)Nc1ccc(Br)cc1Cl`, the growth inhibition was 79% (active) in experiment [1] and 88% (active) in experiment [4]. Also, the results for the inhibition in experiment [2] and in experiment [3] were 10% and -6%, respectively. Also, the result in experiment [5], in experiment [6], in experiment [7] and in experiment [8] was inactive.

For the compound `CCOc1cc(C)ccc1N1CCN(CCN2CCC(NC(=O)c3ccc(-c4ccc(C#N)cc4)cc3)CC2)CC1`, the growth inhibition in experiment [1] is 3%; in experiment [4] it was 84% (active). Moreover, the inhibition in experiment [2] was 9%; in experiment [3] it was -1%. The result in experiment [5], in experiment [6], in experiment [7] and in experiment [8] was inactive.

On to `NC(N)=NCCN(Cc1ccccc1)c1ccc(Cl)cc1`, for which the growth inhibition in experiment [1] was 99% (active); in experiment [4], 100% (active). Also, the inhibition in experiment [2] is -7%; in experiment [3] it was -3%. Further, the outcome in experiment [5], in experiment [6], in experiment [7] and in experiment [8] was inactive.

With `Cc1cc(C=C(P(=O)(OC(C)C)OC(C)C)P(=O)(OC(C)C)OC(C)C)c2ccccc2c1O`, the growth inhibition is 54% (active) in experiment [1] and 85% (active) in experiment [4]. Besides, the inhibition in experiment [2] is 15%; in experiment [3], -6%. Further, the outcome in experiment [5], in experiment [6], in experiment [7] and in experiment [8] was inactive.

With `O=S(=O)(Nc1cccc(CCN2CCC(N3CCCCC3)CC2)c1)c1ccc(Oc2ccccc2)cc1`, the growth inhibition in experiment [1] is 25%; in experiment [4], 100% (active). Further, the inhibition was 28% in experiment [2] and 0% in experiment [3]. In addition, the result in experiment [5], in experiment [6], in experiment [7] and in experiment [8] was inactive.

Turning to `O=C(Nc1ccc(Br)cc1)c1cc(Br)ccc1NS(=O)(=O)c1cc(C(F)(F)F)cc(C(F)(F)F)c1`, the growth inhibition was 67% (active) in experiment [1] and 85% (active) in experiment [4]. Moreover, the inhibition in experiment [2] is 68% (active); in experiment [3], -7%. For the same compound, the outcome in experiment [5], in experiment [6], in experiment [7] and in experiment [8] was inactive.

For `COc1cc(SC)ccc1C(=O)N1CC(C)CC(C)C1` (stereo not given), the growth inhibition in experiment [1] was 66% (active); in experiment [4], 98% (active). The inhibition in experiment [2] was 5%; in experiment [3] it was -8%. The result in experiment [5], in experiment [6], in experiment [7] and in experiment [8] was inactive.

Turning to `O=C(NCC1CCC(CNCCc2ccccc2)CC1)Nc1ccc(Cl)c(Cl)c1` (stereo not given), the growth inhibition is -3% in experiment [1] and 96% (active) in experiment [4]. For the same compound, the results for the inhibition in experiment [2] and in experiment [3] were 24% and -1%, respectively. Also, the result in experiment [5], in experiment [6], in experiment [7] and in experiment [8] was inactive.

For `COc1ccc2ccccc2c1CNCC1CCN(CC2CCCCC2)CC1`, the growth inhibition was 27% in experiment [1] and 98% (active) in experiment [4]. In addition, the values for the inhibition in experiment [2] and in experiment [3] were 23% and -3%, respectively. The result in experiment [5], in experiment [6], in experiment [7] and in experiment [8] was inactive.

Take `O=C(NCCCCN1CCC(c2ccc3ccccc3c2O)CC1)c1ccc(NC(=O)c2ccc(Cl)cc2)cc1`: the results for the growth inhibition in experiment [1] and in experiment [4] were 89% (active) and 101% (active), respectively. In addition, the inhibition is 34% in experiment [2] and 3% in experiment [3]. In addition, the outcome in experiment [5], in experiment [6], in experiment [7] and in experiment [8] was inactive.

In the case of `O=C(Nc1cccc(-c2ccc(-c3nc4ccc(C(F)(F)F)cc4[nH]3)s2)c1)c1ccncc1`, the growth inhibition was 46% in experiment [1] and 99% (active) in experiment [4]. Besides, the inhibition in experiment [2] is 79% (active); in experiment [3] it was -13%. Moreover, the result in experiment [5], in experiment [6], in experiment [7] and in experiment [8] was inactive.

Regarding `Nc1nc2c(c(=O)[nH]1)-c1cccc(Br)c1CC2`, the growth inhibition in experiment [1] was -3%; in experiment [4], 97% (active). The figures for the inhibition in experiment [2] and in experiment [3] were 66% (active) and 0%, respectively. Further, the outcome in experiment [5], in experiment [6], in experiment [7] and in experiment [8] was inactive.

For `CC(C)COc1ccc(Cl)cc1Cc1ccc(-c2nc3ccc(C(F)(F)F)cc3[nH]2)o1`, the growth inhibition in experiment [1] is 51% (active); in experiment [4], 97% (active). Further, the inhibition in experiment [2] is 14%; in experiment [3], 5%. In addition, the result in experiment [5], in experiment [6], in experiment [7] and in experiment [8] was inactive.

On to `Cc1cc(C=C2SC(=Nc3ccccc3)N(C3CCCC3)C2=O)c(C)n1-c1ccc(Cl)cc1`, for which the growth inhibition is 70% (active) in experiment [1] and 100% (active) in experiment [4]. The inhibition in experiment [2] was -8%; in experiment [3], -1%. Further, the result in experiment [5], in experiment [6], in experiment [7] and in experiment [8] was inactive.

`Cc1cc(N2CCCC2)nc(Nc2ccc(NC(=O)Cc3ccccc3)cc2)n1`: the growth inhibition in experiment [1] is 72% (active); in experiment [4] it was 102% (active). The inhibition in experiment [2] is 71% (active); in experiment [3] it was -4%. Moreover, the result in experiment [5], in experiment [6], in experiment [7] and in experiment [8] was inactive.

As for `C[C@@H](C(N)=O)N1CCCCC1c1ccc(OCc2cccc(F)c2)cc1` (stereo not given in full), the growth inhibition was 96% (active) in experiment [1] and 84% (active) in experiment [4]. In addition, the inhibition in experiment [2] is 79% (active); in experiment [3] it was 9%. Further, the result in experiment [5], in experiment [6], in experiment [7] and in experiment [8] was inactive.

As for `O=C(Nc1ccc(-c2nc3ccccc3[nH]2)cc1)c1ccc(-c2cccc([N+](=O)[O-])c2)o1`, the growth inhibition in experiment [1] is 97% (active); in experiment [4], 101% (active). Also, the inhibition in experiment [2] is 47%; in experiment [3], -2%. Besides, the outcome in experiment [5], in experiment [6], in experiment [7] and in experiment [8] was inactive.

`Cc1nc(-c2cccc(NCc3ccccc3)c2)[nH]c1C`: the growth inhibition in experiment [1] was 48%; in experiment [4], 101% (active). The inhibition was 16% in experiment [2] and 1% in experiment [3]. Further, the result in experiment [5], in experiment [6], in experiment [7] and in experiment [8] was inactive.

What is called inhibition is the drop in the measured response relative to a control, in per cent.
